Test results taken from PubChem BioAssay.
“And” between values parts separate entries of the source, which are not always exact repeats. Identical values can stand only once. Where a structure was tested more than once in an assay, its records may differ in their call. The source made the active and inactive calls.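 Rule for the calls, unless noted: active = normalized viability below 100% at a tested concentration; inactive = the rest.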

Experiments:
[1] = chitosan synthesis blockers in C. neoformans – flow cytometry, Cibacron Brilliant Red staining (AID 1347148; call rule not given here;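 note: compound exposure lasted three days at 37 degrees C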); settings: Cryptococcus neoformans chitosan, stronger effect = lower value; at 10 µM unless noted
[2] = compounds altering HSF1 focus formation in cells – imaging, Selleck Cancer Library (AID 1347162; in the data active = plate-normalised HSF1 focus index below about 0.46); settings: human cells, HSF1 nuclear foci imaging, at 10 µM; SSMD: measured here: HSF1 foci SSMD mean; cell count: measured here: cell number; plate-normalised HSF1 focus index: stronger effect = lower value
[3] = compounds altering viability of human ES cells (AID 493140; call rule not given here;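 note: cells exposed to compounds for four days before counting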); settings: human embryonic stem cell survival screen; stronger effect = higher value
[4] = P. berghei load reduction in hepatocytes – cell-based, HepG2, luciferase luminescence, HepG2 viability, primary screen (AID 624349; in the data active = parasite load remaining mostly below about 12%, no sharp cut-off; inactive = mostly above about 10%;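 note: 100% = mean of DMSO negative control wells on the same plate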); settings: P. berghei liver stage in HepG2, luciferase luminescence, concentration not given here; parasite load remaining: stronger effect = lower value; viability: measured here: HepG2 viability without parasites
[5] = drug combination growth inhibition, ovarian cancer – cell-based, oncology-focused library, rucaparib conditional, profiling panel (AID 1508598); settings: patient-derived ovarian cancer cells, CellTiter-Glo viability, 144 h, stronger effect = lower value
[6] = MELAS cybrid and Rieske KO viability enhancers – cell-based, MELAS cybrids, Rieske KO mouse fibroblasts, CellTiter-Glo, primary screen (AID 1508586;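 active = mean z-score across replicates of 1.96 or higher in either the MELAS or the Rieske mutant cell line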;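 note: z relative to plate mean and SD of compound and empty wells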); settings: low glucose
[7] = galactose survival enhancers in mitochondrial complex I cybrids – cell-based, galactose medium, ATP luminescence, primary screen (AID 1645843;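 active = z-score of at least 1.8 in each of two replicates, scored against plate mean and spread of sample wells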;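 note: positive z means more ATP and so rescue of galactose-driven cybrid death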); settings: complex I mutant cybrid cells, 72 h, stronger effect = higher value
[8] = blockers of cellular phospholipid synthesis – cell-based, LOPAC library, screen 4, primary screen (AID 1347384; call rule not given here); settings: animal cells, phospholipid biosynthesis inhibition screen; at 10 µM
[9] = MELAS cybrid survival, CellTiter-Glo 48 h, stronger effect = higher value
[10] = Rieske KO mouse fibroblast survival, CellTiter-Glo 72 h

## C[C@@H](/C=C/c1cccc(Oc2ccc(F)cc2)c1)N(O)C(N)=O
[1]
  fold fluorescence: 6.07 [at 158.1 µM] (inactive)

## C=C1/C(=C/C=C2\CCC[C@]3(C)[C@@H]([C@H](C)/C=C/[C@@H](C)C(C)C)CC[C@@H]23)C[C@@H](O)C[C@@H]1O
[2]
  SSMD: 1.3
  cell count: 6600
  plate-normalised HSF1 focus index: 1.07 (inactive)

## COC(=O)[C@H](CCCN=C(N)N)NS(=O)(=O)c1ccc(C)cc1
[2]
  SSMD: 1.44
  cell count: 7120
  plate-normalised HSF1 focus index: 1.08 (inactive)

## Nc1ncnc2c1c(I)cn2C1OC(CO)C(O)C1O (stereo not given)
[3]
  survival: 7.5 (inactive)
[1]
  fold fluorescence: 3.83 [at 127.5 µM] (inactive)

## C=C1/C(=C\C=C2/CCC[C@]3(C)[C@@H]2CC[C@H]3[C@@H](C)CCCC(C)(C)O)C[C@H](O)C[C@H]1O
[1]
  fold fluorescence: 7.1 (inactive)

## C[S@](=O)c1ccc(-c2nc(-c3ccc(F)cc3)c(-c3ccncc3)[nH]2)cc1
[1]
  fold fluorescence: 8.78 [at 132.5 µM] (inactive)

## OC[C@H]1O[C@@H](n2cnc3c2NC=NC[C@H]3O)CC1O (stereo not given in full)
[2]
  SSMD: 3.2
  cell count: 7070
  plate-normalised HSF1 focus index: 1.17 (inactive)

## CCCCC/C=C\C=C\[C@@H](O)CCCCCCCC(=O)O
[3]
  survival: 108 (inactive)
[1]
  fold fluorescence: 5.71 [at 1 µM] (inactive)

## O=C1c2ccccc2-c2nc3nonc3nc21
[2]
  SSMD: -15
  cell count: 3090
  plate-normalised HSF1 focus index: 0.229 (active)

## CN(CCc1ccc(Cl)c(Cl)c1)C[C@H](O)COc1ccc(NS(C)(=O)=O)cc1
[1]
  fold fluorescence: 3.81 [at 111.8 µM] (inactive)

## C[C@@](O)(C(=O)Nc1ccc(S(=O)(=O)c2ccccc2)cc1)C(F)(F)F
[1]
  fold fluorescence: 5.17 [at 133.9 µM] (inactive)

## COC(=O)[C@H]1[C@@H]2C[C@@H]3c4[nH]c5ccccc5c4CCN3C[C@H]2CC[C@H]1O
[1]
  fold fluorescence: 3.91 [at 141.1 µM] (inactive)

## CCCCC(C)(O)C/C=C/[C@H]1[C@H](CCCCCCC(=O)O)C(=O)C[C@@H]1O (stereo not given in full)
[1]
  fold fluorescence: 3.98 (inactive)

## COc1ccc(CCN(C)CCC[C@@](C#N)(c2ccc(OC)c(OC)c2)C(C)C)cc1OC
[1]
  fold fluorescence: 7.65 [at 110 µM] (inactive)

## OC[C@@H]1NC[C@@H](O)[C@H](O)[C@H]1O
[1]
  fold fluorescence: 7.48 [at 306.4 µM] (inactive)

## C=C1CC[C@@H](O)C/C1=C/C=C1\CCC[C@]2(C)[C@@H]1CC[C@H]2[C@@H](C)CCCC(C)(C)O
[1]
  fold fluorescence: 5.68 (inactive)

## O=c1c2ccccc2[nH]c(=S)n1CCN1CCC(=C(c2ccc(F)cc2)c2ccc(F)cc2)CC1
[4]
  parasite load remaining: 40.1% (inactive)
  viability: 100%

## N#C/C(=C1/Nc2ccccc2S1)c1ccnc(NCCc2cccnc2)n1
[4]
  parasite load remaining: 18.8% (inactive)
  viability: 85.6%

## N#CC[C@@H](C1CCCC1)n1cc(-c2ncnc3[nH]ccc23)cn1
[5]; at 0.000305 µM, OCI-C5x cells, with rucaparib 10 µM, 100% = cells with rucaparib alone
  viability: 113% (inactive) and 107% (inactive)
[5]; at 0.000305 µM, OCI-C5x cells, without rucaparib
  viability: 113% (inactive) and 115% (inactive)
[5]; at 0.000305 µM, OCI-P5x cells, with rucaparib 20 µM, 100% = cells with rucaparib alone
  viability: 90.3% (active) and 57.2% (active)
[5]; at 0.000305 µM, OCI-P5x cells, without rucaparib
  viability: 67.6% (active) and 15.7% (active)
[5]; at 0.00122 µM, OCI-C5x cells, with rucaparib 10 µM, 100% = cells with rucaparib alone
  viability: 104% (inactive) and 71.4% (active)
[5]; at 0.00122 µM, OCI-C5x cells, without rucaparib
  viability: 116% (inactive) and 58.3% (active)
[5]; at 0.00122 µM, OCI-P5x cells, with rucaparib 20 µM, 100% = cells with rucaparib alone
  viability: 75.9% (active) and 50.4% (active)
[5]; at 0.00122 µM, OCI-P5x cells, without rucaparib
  viability: 29.2% (active) and 17% (active)
[5]; at 0.00488 µM, OCI-C5x cells, with rucaparib 10 µM, 100% = cells with rucaparib alone
  viability: 115% (inactive) and 102% (inactive)
[5]; at 0.00488 µM, OCI-C5x cells, without rucaparib
  viability: 114% (inactive) and 116% (inactive)
[5]; at 0.00488 µM, OCI-P5x cells, with rucaparib 20 µM, 100% = cells with rucaparib alone
  viability: 107% (inactive) and 105% (inactive)
[5]; at 0.00488 µM, OCI-P5x cells, without rucaparib
  viability: 106% (inactive) and 105% (inactive)
[5]; at 0.0195 µM, OCI-C5x cells, with rucaparib 10 µM, 100% = cells with rucaparib alone
  viability: 109% (inactive) and 100% (inactive)
[5]; at 0.0195 µM, OCI-C5x cells, without rucaparib
  viability: 99.4% (active) and 104% (inactive)
[5]; at 0.0195 µM, OCI-P5x cells, with rucaparib 20 µM, 100% = cells with rucaparib alone
  viability: 99.9% (active) and 99.8% (active)
[5]; at 0.0195 µM, OCI-P5x cells, without rucaparib
  viability: 99.4% (active) and 104% (inactive)
[5]; at 0.0781 µM, OCI-C5x cells, with rucaparib 10 µM, 100% = cells with rucaparib alone
  viability: 112% (inactive) and 100% (inactive)
[5]; at 0.0781 µM, OCI-C5x cells, without rucaparib
  viability: 113% (inactive) and 109% (inactive)
[5]; at 0.0781 µM, OCI-P5x cells, with rucaparib 20 µM, 100% = cells with rucaparib alone
  viability: 100% (inactive) and 96.9% (active)
[5]; at 0.0781 µM, OCI-P5x cells, without rucaparib
  viability: 101% (inactive) and 102% (inactive)
[5]; at 0.313 µM, OCI-C5x cells, with rucaparib 10 µM, 100% = cells with rucaparib alone
  viability: 105% (inactive) and 98.1% (active)
[5]; at 0.313 µM, OCI-C5x cells, without rucaparib
  viability: 106% (inactive) and 111% (inactive)
[5]; at 0.313 µM, OCI-P5x cells, with rucaparib 20 µM, 100% = cells with rucaparib alone
  viability: 100% (inactive) and 90.7% (active)
[5]; at 0.313 µM, OCI-P5x cells, without rucaparib
  viability: 96.4% (active) and 98.4% (active)
[5]; at 1.25 µM, OCI-C5x cells, with rucaparib 10 µM, 100% = cells with rucaparib alone
  viability: 117% (inactive) and 101% (inactive)
[5]; at 1.25 µM, OCI-C5x cells, without rucaparib
  viability: 108% (inactive) and 109% (inactive)
[5]; at 1.25 µM, OCI-P5x cells, with rucaparib 20 µM, 100% = cells with rucaparib alone
  viability: 97.5% (active) and 88.1% (active)
[5]; at 1.25 µM, OCI-P5x cells, without rucaparib
  viability: 96% (active) and 91.3% (active)
[5]; at 5 µM, OCI-C5x cells, with rucaparib 10 µM, 100% = cells with rucaparib alone
  viability: 133% (inactive) and 122% (inactive)
[5]; at 5 µM, OCI-C5x cells, without rucaparib
  viability: 115% (inactive) and 130% (inactive)
[5]; at 5 µM, OCI-P5x cells, with rucaparib 20 µM, 100% = cells with rucaparib alone
  viability: 83.7% (active) and 82.4% (active)
[5]; at 5 µM, OCI-P5x cells, without rucaparib
  viability: 86.9% (active) and 86.2% (active)

## CC(=O)OCC(=O)[C@@]1(O)CC[C@H]2[C@@H]3CCC4=CC(=O)CC[C@]4(C)C3(F)[C@@H](O)C[C@@]21C (stereo not given in full)
[6]; [9]
  z-score: -0.171 (inactive)
[6]; [10]
  z-score: -0.231

## C[C@H](Cc1cc2c(c(C(N)=O)c1)N(CCCO)CC2)NCCOc1ccccc1OCC(F)(F)F
[6]; [9]
  z-score: -0.477 (inactive)
[6]; [10]
  z-score: -0.901

## CCOC(=O)c1nn(CC)c2c1CN(C(=O)Cn1nc(-c3ccccc3)c3ccccc3c1=O)CC2
[6]; [9]
  z-score: -0.0607 (inactive)
[6]; [10]
  z-score: 0.472
[7]
  z-score: 0.925 (inactive)

## CC(=O)[C@@]12OC(C)(c3ccccc3)O[C@@H]1C[C@H]1[C@@H]3CCC4=CC(=O)CC[C@]4(C)[C@H]3CC[C@@]12C (stereo not given in full)
[6]; [9]
  z-score: 0.905 (inactive)
[6]; [10]
  z-score: 1.8

## COc1c(O[C@@H]2O[C@H](CO)[C@@H](O)[C@H](O)[C@H]2O)cc2c(c1OC)-c1ccc(SC)c(=O)cc1[C@@H](NC(C)=O)CC2
[6]; [9]
  z-score: 0.122 (inactive)
[6]; [10]
  z-score: 0.151

## C[N+](C)(C)CCOP(=O)(O)OP(=O)(O)OC[C@H]1O[C@@H](n2ccc(N)nc2=O)C(O)[C@H]1O (stereo not given in full)
[8]
  outcome: inactive

## CCN1CCCC1CNC(=O)c1nn(CCOC)c2c1CN(Cc1c(C)nc3sccn13)CC2 (stereo not given)
[6]; [9]
  z-score: 0.286 (inactive)
[6]; [10]
  z-score: -0.16
[7]
  z-score: -0.87 (inactive)

## N[C@@H](C(=O)N[C@@H]1C(=O)N2C(C(=O)O)=C(Cl)CC[C@H]12)c1ccccc1
[6]; [9]
  z-score: 0.0513 (inactive)
[6]; [10]
  z-score: -0.0591

## Cc1cnc(CNC(=O)c2cc(-c3ccccc3)cc(S(=O)(=O)N3CCN(C)CC3)c2)cn1
[6]; [9]
  z-score: 0.213 (inactive)
[6]; [10]
  z-score: -0.355
[7]
  z-score: -0.045 (inactive)

## CCCc1c(C(=O)N[C@H]2C[C@H]3C(=O)N[C@H](Cc4ccc(O)cc4)C(=O)N3C2)cnn1-c1ccccc1
[6]; [9]
  z-score: -0.275 (inactive)
[6]; [10]
  z-score: -0.357
[7]
  z-score: -1.02 (inactive)
